Test results published in PubChem BioAssay.
Activity calls are given as the source filed them. Rule as the data show it, unless noted: active = inhibition above about 28%; inactive = the rest.

Tested on: not listed separately
Assay: StAR promoter reporter inhibitors, counter-screen for LRH-1 inverse agonist project, cell-based, luminescence, high throughput (AID 651611)
Conditions: StAR promoter luciferase reporter counterscreen, at 3.6 µM, active compounds read high

Compound	inhibition
CN(C(=O)CN1CCN(c2cc(-c3ccc(OCc4ccccc4)cc3)ncn2)CC1)c1ccccc1	14.7% (inactive)
COc1ccc(CNc2ncnc3ccccc23)cc1	11.2% (inactive)
COc1ccccc1-n1nnnc1S(=O)(=O)Cc1ccc(Cl)cc1	41.7% (active)
Cc1ccnc(NC(=O)C2CCN(S(=O)(=O)c3c(C)c(C)cc(C)c3C)CC2)c1	6.87% (inactive)

Target: Nuclear receptor subfamily 5 group A member 2 (Homo sapiens) (UniProt O00482)
Assay: LRH-1 (NR5A2) inverse agonists, retest, confirmation, cell-based, luminescence (AID 651613; in the data active = inhibition above about 42%;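 also: HEK293T cells co-transfected with LRH-1 and StAR promoter luciferase reporter; 0% = vehicle wells and 100% = parental cells lacking receptor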)
Conditions: cell-based LRH-1 luciferase reporter, inverse agonism; at 3.6 µM; active compounds read high

Chain of Nuclear receptor subfamily 5 group A member 2 (Homo sapiens) (O00482 whole entry, looked up): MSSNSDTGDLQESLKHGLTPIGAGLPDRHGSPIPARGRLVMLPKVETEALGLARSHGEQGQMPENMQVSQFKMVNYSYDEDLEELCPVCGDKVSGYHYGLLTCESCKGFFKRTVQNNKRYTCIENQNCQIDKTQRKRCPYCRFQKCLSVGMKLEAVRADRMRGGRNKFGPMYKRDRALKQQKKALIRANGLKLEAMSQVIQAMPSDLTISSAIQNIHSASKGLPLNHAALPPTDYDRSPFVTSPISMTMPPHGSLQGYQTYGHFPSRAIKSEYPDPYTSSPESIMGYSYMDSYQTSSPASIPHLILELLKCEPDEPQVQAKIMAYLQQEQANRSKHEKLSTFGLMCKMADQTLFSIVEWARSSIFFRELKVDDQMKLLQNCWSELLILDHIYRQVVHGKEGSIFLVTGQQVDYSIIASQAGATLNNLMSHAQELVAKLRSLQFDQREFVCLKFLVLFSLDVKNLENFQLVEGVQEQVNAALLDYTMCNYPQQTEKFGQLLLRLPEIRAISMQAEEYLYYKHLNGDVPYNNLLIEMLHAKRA

Compound	inhibition
CN(C(=O)CN1CCN(c2cc(-c3ccc(OCc4ccccc4)cc3)ncn2)CC1)c1ccccc1	46.5% (active)
COc1ccc(CNc2ncnc3ccccc23)cc1	63.6% (active)
COc1ccccc1-n1nnnc1S(=O)(=O)Cc1ccc(Cl)cc1	51.6% (active)
Cc1ccnc(NC(=O)C2CCN(S(=O)(=O)c3c(C)c(C)cc(C)c3C)CC2)c1	36.1% (inactive)

Target: Steroidogenic factor 1 (Homo sapiens) (UniProt Q13285)
Assay: SF1 (NR5A1) inverse agonists, counter-screen for LRH-1 inverse agonist project, cell-based, luminescence, high throughput (AID 651614; in the data active = inhibition above about 44%;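 also: cells cotransfected with StAR promoter reporter and SF1 expression vector; 0% = vehicle on cells with receptor and 100% = vehicle on cells lacking receptor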)
Conditions: cell-based SF1 luciferase reporter, at 3.6 µM, active compounds read high

Chain of Steroidogenic factor 1 (Homo sapiens) (Q13285 whole entry, looked up): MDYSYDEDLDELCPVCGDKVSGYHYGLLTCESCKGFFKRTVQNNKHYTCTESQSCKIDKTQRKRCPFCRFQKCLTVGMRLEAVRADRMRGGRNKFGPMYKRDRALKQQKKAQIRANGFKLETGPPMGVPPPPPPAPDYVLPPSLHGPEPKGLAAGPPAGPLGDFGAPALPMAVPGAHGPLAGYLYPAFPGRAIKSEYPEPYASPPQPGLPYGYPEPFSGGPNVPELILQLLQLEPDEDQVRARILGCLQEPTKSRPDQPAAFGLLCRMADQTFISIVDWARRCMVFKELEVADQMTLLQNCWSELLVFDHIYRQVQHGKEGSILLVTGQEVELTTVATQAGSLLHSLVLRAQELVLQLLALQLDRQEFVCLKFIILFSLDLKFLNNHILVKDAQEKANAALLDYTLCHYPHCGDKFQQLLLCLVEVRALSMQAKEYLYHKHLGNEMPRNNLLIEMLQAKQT

Compound	inhibition
CN(C(=O)CN1CCN(c2cc(-c3ccc(OCc4ccccc4)cc3)ncn2)CC1)c1ccccc1	46.4% (active)
COc1ccc(CNc2ncnc3ccccc23)cc1	55.6% (active)
COc1ccccc1-n1nnnc1S(=O)(=O)Cc1ccc(Cl)cc1	40.4% (inactive)
Cc1ccnc(NC(=O)C2CCN(S(=O)(=O)c3c(C)c(C)cc(C)c3C)CC2)c1	13.2% (inactive)

Tested on: not listed separately
Assay: VP16 transactivation reporter inhibitors, counter-screen for LRH-1 inverse agonist project, cell-based, luminescence, high throughput (AID 651615; in the data active = inhibition above about 33%)
Conditions: Gal4-VP16 luciferase reporter cells, at 3.6 µM, active compounds read high

Compound	inhibition
CN(C(=O)CN1CCN(c2cc(-c3ccc(OCc4ccccc4)cc3)ncn2)CC1)c1ccccc1	25.7% (inactive)
COc1ccc(CNc2ncnc3ccccc23)cc1	62.8% (active)
COc1ccccc1-n1nnnc1S(=O)(=O)Cc1ccc(Cl)cc1	34.2% (active)
Cc1ccnc(NC(=O)C2CCN(S(=O)(=O)c3c(C)c(C)cc(C)c3C)CC2)c1	21.5% (inactive)

Tested on: transactivating tegument protein VP16 (Human herpesvirus 1)
Assay: VP16 transactivation reporter inhibitors, counter-screen for SRC2 inhibitor project, cell-based, luminescence, single concentration (AID 652007; in the data active = inhibition above about 36%)
Conditions: cell-based VP16 transactivation luciferase reporter, at 8.9 µM, active compounds read high

Compound	inhibition
COc1ccc(-n2c(C)cc(C(=O)CSc3nnc(-c4cccs4)o3)c2C)cc1	20% (inactive)
Cc1ccc(CS(=O)(=O)c2ncc(Cl)c(C(=O)Nc3nnc(C)s3)n2)cc1	27.1% (inactive)
Cc1ccc(OCC(=O)c2cc(C)n(Cc3ccco3)c2C)c([N+](=O)[O-])n1	23.6% (inactive)
COc1ccc(C(=O)NC2CCCc3c2cnn3-c2cccc(C)c2C)c(OC)n1 (centres undefined)	-6.55% (inactive)

Target: Nuclear receptor coactivator 2 (Homo sapiens) (UniProt Q15596)
Assay: SRC2 coactivator transcriptional activity inhibitors, confirmation, cell-based, luminescence, HEK293, triplicate (AID 652008;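 active = mean inhibition above 46.5%, the solvent-only control mean plus 3 SD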;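 also: 0% = DMSO-treated cells and 100% = Gossypol at 36 µM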)
Conditions: HEK293 GAL4-SRC2 luciferase reporter, at 8.9 µM, active compounds read high

Chain of Nuclear receptor coactivator 2 (Homo sapiens) (Q15596 whole entry, looked up): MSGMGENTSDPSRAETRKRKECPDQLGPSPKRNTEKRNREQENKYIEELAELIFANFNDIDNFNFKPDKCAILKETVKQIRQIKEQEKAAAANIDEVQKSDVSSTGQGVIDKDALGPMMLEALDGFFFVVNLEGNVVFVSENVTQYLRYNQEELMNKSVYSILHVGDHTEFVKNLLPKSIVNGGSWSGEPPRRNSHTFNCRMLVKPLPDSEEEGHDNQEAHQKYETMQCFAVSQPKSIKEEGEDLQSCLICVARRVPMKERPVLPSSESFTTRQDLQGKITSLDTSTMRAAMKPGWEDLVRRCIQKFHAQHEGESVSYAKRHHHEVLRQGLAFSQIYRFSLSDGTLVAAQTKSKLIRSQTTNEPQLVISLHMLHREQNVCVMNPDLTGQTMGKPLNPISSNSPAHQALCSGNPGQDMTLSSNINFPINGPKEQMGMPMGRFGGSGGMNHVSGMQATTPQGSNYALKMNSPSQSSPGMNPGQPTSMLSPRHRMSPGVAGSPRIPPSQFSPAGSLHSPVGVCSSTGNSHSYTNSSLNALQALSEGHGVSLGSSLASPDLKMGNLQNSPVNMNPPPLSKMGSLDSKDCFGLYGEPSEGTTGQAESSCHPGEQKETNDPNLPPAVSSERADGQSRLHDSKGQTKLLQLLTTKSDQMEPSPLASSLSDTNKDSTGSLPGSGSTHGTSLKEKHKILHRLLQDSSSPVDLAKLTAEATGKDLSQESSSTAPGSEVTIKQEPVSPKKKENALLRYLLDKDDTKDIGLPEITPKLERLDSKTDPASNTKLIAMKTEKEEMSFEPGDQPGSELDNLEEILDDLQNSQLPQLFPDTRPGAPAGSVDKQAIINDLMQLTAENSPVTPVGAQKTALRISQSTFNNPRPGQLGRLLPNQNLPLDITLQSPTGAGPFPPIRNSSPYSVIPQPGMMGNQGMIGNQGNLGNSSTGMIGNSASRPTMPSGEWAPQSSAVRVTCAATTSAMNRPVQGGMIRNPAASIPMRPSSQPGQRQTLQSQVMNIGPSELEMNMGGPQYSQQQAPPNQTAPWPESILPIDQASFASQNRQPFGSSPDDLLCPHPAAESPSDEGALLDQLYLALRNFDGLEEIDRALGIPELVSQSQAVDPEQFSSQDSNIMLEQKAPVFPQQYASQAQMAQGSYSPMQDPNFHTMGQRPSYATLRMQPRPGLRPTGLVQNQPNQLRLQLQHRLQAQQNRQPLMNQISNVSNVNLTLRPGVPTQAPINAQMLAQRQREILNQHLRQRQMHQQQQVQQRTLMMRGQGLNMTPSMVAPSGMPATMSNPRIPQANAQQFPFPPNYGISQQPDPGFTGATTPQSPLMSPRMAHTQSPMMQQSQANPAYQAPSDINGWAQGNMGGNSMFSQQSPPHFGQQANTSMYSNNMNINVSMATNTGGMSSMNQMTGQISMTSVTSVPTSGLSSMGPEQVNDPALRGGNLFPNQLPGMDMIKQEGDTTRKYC

Compound	inhibition
COc1ccc(-n2c(C)cc(C(=O)CSc3nnc(-c4cccs4)o3)c2C)cc1	33.9% (inactive)
Cc1ccc(CS(=O)(=O)c2ncc(Cl)c(C(=O)Nc3nnc(C)s3)n2)cc1	55% (active)
Cc1ccc(OCC(=O)c2cc(C)n(Cc3ccco3)c2C)c([N+](=O)[O-])n1	37.4% (inactive)
COc1ccc(C(=O)NC2CCCc3c2cnn3-c2cccc(C)c2C)c(OC)n1 (centres undefined)	19.8% (inactive)
